Only some compounds are listed: those with a hit (about 5.9% of all), similar ones and a draw of the others.
Rtt109 HAT inh: inhibitors of C. albicans Rtt109/Vps75 HAT, primary screen, biochemical, ThioGlo CoA-SH fluorescence, plate reader; Histone acetyltransferase RTT109 (Candida albicans (strain SC5314 / ATCC MYA-2876)), …; purified Rtt109/Vps75, 4 h; inhibition, % at 34.9 µM; hit rate 0.16% among 330,000; AID 540336, 2011;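 active = inhibition of at least 50% in every replicate; inconclusive = best replicate reaches 50% inhibition but some replicates fall short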
ALR inh: inhibitors of human ALR sulfhydryl oxidase, primary screen, biochemical, H2O2 detection, HRP-luminol luminescence, single point | inhibition, % (concentration not given with the values) | AID 485317, 2010 | hit rate 3.8% among 290,000 | purified ALR, DTT oxidation;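 active = mean replicate inhibition above about 79%, with every replicate also reaching it, limit read from the data; inconclusive = only one of the two criteria met; inactive = mean below limit and not every replicate reaching it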
Target sequence (P55789 whole entry, looked up): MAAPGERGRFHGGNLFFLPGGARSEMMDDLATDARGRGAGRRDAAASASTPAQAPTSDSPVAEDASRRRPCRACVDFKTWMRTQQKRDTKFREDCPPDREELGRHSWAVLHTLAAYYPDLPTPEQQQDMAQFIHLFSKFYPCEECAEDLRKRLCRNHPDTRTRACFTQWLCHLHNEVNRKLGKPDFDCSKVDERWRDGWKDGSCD
LANA-H2B inh: blockers of LANA interaction with H2A/H2B – biochemical, FP readout, HTS, primary screen. Protein LANA1 (Human herpesvirus 8 type P (isolate GK18)), Q9QR71. cell-free LANA-H2A/H2B peptide, fluorescence polarization. inhibition, % (test concentration not listed). hit rate 0.6% among 320,000. AID 2629, 2010; in the data active = inhibition mostly above about 10%, no sharp cut-off; inactive = mostly below about 6.7%
ABHD5-PLIN5 inh: ABHD5-PLIN5 interaction inhibitors, primary screen, cell lysate, split luciferase complementation, luminescence; AID 602281, 2012; inhibition, % at 4 µM; Split G. princeps luciferase complementation, 4 h; hit rate 0.78% among 360,000;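 active = inhibition above the mean inhibition across every tested compound plus 3 SD, cut at about 22% in these data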;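 note: 0% = DMSO only wells and the 100% control is not disclosed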
rCAG RNA binder: binders of r(CAG) RNA repeats, primary screen, biochemical, fluorescence; hit rate 1.3% among 370,000; inhibition, % at 3 µM; r(CAG) RNA repeat, TO-PRO-1 dye displacement fluorescence; AID 651821, 2012;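 active = inhibition above the plate cutoff, the mean of all test compounds on that plate plus 3 SD, cut at about 35% in these data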;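 note: 0% = DMSO alone and 100% = 100 µM mitoxantrone as full dye displacement; higher means more dye released from RNA so lower well fluorescence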
PRMT1 inh: PRMT1 methyltransferase inhibitors, primary screen, biochemical, fluorescence polarization. AID 652257, 2013. Protein arginine N-methyltransferase 1 (Homo sapiens), Q99873. inhibition, % at 2.79 µM. recombinant PRMT1, activity-based probe fluorescence polarization. hit rate 1.3% among 370,000;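 active = inhibition above about 21% made by adding two undisclosed values, limit read from the data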
* hit, by the source's call.

Cc1ccc(S(=O)(=O)N2[C@@H](c3ccccc3F)C(C(=O)O)=CC[C@H]2c2ccc(Cl)c(Cl)c2)cc1 was read as Rtt109 HAT inh -12, ALR inh 4, LANA-H2B inh 1, ABHD5-PLIN5 inh 1, rCAG RNA binder 74* and PRMT1 inh -1.
Screening Cn1ccnc1SCC(=O)Nc1nc2ccccc2s1 returned Rtt109 HAT inh -3, ALR inh inconclusive, LANA-H2B inh -2, ABHD5-PLIN5 inh 2, rCAG RNA binder -1 and PRMT1 inh 2.
For COC(=O)[C@]12C[C@H](CC(=O)NCCCCc3ccccc3)C(=O)N(Cc3cccc4ccccc34)C1=C[C@H](C(C)C)O[C@@H]2C1CC1 the results were rCAG RNA binder 8 and PRMT1 inh -5.
`O=C(O)CCNc1ccc(NCCC(=O)O)c2c1C(=O)c1ccccc1C2=O` gave Rtt109 HAT inh 17, ALR inh 99*, LANA-H2B inh 0, ABHD5-PLIN5 inh 7, rCAG RNA binder 19 and PRMT1 inh 27*.
COC(=O)c1cc(Br)c(=O)n(CCc2ccc(O)cc2)c1 was read as Rtt109 HAT inh -21, ALR inh 90*, LANA-H2B inh -12, ABHD5-PLIN5 inh -3, rCAG RNA binder 2 and PRMT1 inh 1.
`CC(=O)OCCCN1CCC2(CCC(c3ccccc3)CC2)C1=O` (stereo not given) gave rCAG RNA binder 0 and PRMT1 inh 3.
For Cc1noc(C)c1C(=O)Nc1ccccc1N1CCCC1 the results were Rtt109 HAT inh -12, ALR inh 94*, LANA-H2B inh 1, ABHD5-PLIN5 inh 2, rCAG RNA binder 3 and PRMT1 inh -5.
`CN1C(=O)c2cc(NC(=O)Nc3ccccc3)ccc2OC[C@H]2O[C@@H](CC(=O)Nc3cc(F)ccc3F)CC[C@@H]21` gave rCAG RNA binder 8 and PRMT1 inh 0.
Screening CN(C)c1ccc(NC(=O)CN2CCc3ccccc3C2)cc1 returned Rtt109 HAT inh 3, ALR inh 99*, LANA-H2B inh 2, ABHD5-PLIN5 inh -9, rCAG RNA binder -6 and PRMT1 inh -4.
`O=C(CCn1nnc2ccccc21)N1CCN(c2ccccc2F)CC1` gave rCAG RNA binder -3 and PRMT1 inh 4.
Screening COCC(C)NC(=O)CCS(=O)(=O)c1nc(-c2ccc(OC)cc2)cc(C(F)(F)F)n1 (stereo not given) returned Rtt109 HAT inh 6, ALR inh 97*, LANA-H2B inh -2, ABHD5-PLIN5 inh 14, rCAG RNA binder -1 and PRMT1 inh -1.
For CCN(CC)c1ccc(/C=N/NC(=O)c2cccc(N3CCCC3=O)c2)cc1 the results were Rtt109 HAT inh -8, ALR inh 97*, LANA-H2B inh -3, ABHD5-PLIN5 inh -2, rCAG RNA binder -5 and PRMT1 inh 1.
For CN(C)Cc1csc(NC(=O)Nc2cccc(Cl)c2)n1 the results were ABHD5-PLIN5 inh 15, rCAG RNA binder 22 and PRMT1 inh -1.
COc1cc(/C=C/C(=O)OCC(=O)NC(=O)NC(C)C)ccc1O was read as Rtt109 HAT inh 29, ALR inh 99*, LANA-H2B inh 6, ABHD5-PLIN5 inh 6, rCAG RNA binder -2 and PRMT1 inh 2.
Oc1cc2c(c(Cl)c1O)CCNCC2c1ccccc1 (stereo not given) was read as Rtt109 HAT inh 8, ALR inh 99*, LANA-H2B inh 3, ABHD5-PLIN5 inh 4, rCAG RNA binder 3 and PRMT1 inh 2.
For CCS(=O)(=O)N1CCN(c2ccccc2)CC1 the results were Rtt109 HAT inh 4, ALR inh 56, LANA-H2B inh -5, ABHD5-PLIN5 inh -1, rCAG RNA binder -1 and PRMT1 inh -1.
